Assay [1] in a line: antimalarial activity against Dd2 strain (AID 2302;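 active = growth inhibition above 50% at the single 2 µM test dose, taken to imply half-maximal potency below 2 µM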;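 note: 0% = DMSO untreated growth and 100% = chloroquine plus artemisinin killed control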). As to conditions: P. falciparum Dd2 in RBCs, LDH growth readout, 72 h; at 2 µM; stronger effect = higher value.
Assay [2] is described as follows: human hepatoma cell viability loss – ATP luminescence, cytotoxicity control for P. falciparum antimalarial project, primary screen (AID 2303;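 active = inhibition above 50%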;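 note: 0% = DMSO wells and 100% = digitonin-killed cells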). As to conditions: HepG2 viability, 24-48 h, at 10 µM, stronger effect = higher value.
Assay [3] has as its target L-lactate dehydrogenase (Plasmodium falciparum (isolate CDC / Honduras)) (UniProt Q27743). The assay can be described thus: PfLDH activity inhibition – cell lysate, 3D7 strain, counter-screen for P. falciparum growth inhibition project (AID 2304).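 Note: 0% = vehicle and 100% = reference inhibitor.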 As to conditions: P. falciparum 3D7 crude extract, LDH APAD/NBT absorbance; at 2 µM; stronger effect = higher value. (In general: A counterscreen serves to expose hits that act by an unwanted route or on another target.)

Assay [4] can be described thus: inhibition of 3D7 malaria parasite growth – strain 3D7 (AID 2306).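 Note: 0% = DMSO wells and 100% = chloroquine plus artemisinin control wells.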 As to conditions: P. falciparum 3D7 erythrocytic growth, LDH absorbance, 72 h; at 2 µM; stronger effect = higher value.
For assay [5], the target named is Calcium-dependent protein kinase 1 (Plasmodium falciparum (isolate 3D7)) (UniProt P62344). The assay can be described thus: PfCDPK1 kinase inhibitors, biochemical, TCAMS library (AID 1159585; cut-off not given, nearly all actives have IC50 up to about 0.98 µM;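 note: inhibitors leave more ATP so luminescence rises with inhibition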). As to conditions: recombinant PfCDPK1, Kinase-Glo ATP depletion luminescence. Background: Kinase-Glo measures the ATP left after a reaction by luminescence.
Chain of Calcium-dependent protein kinase 1 (Plasmodium falciparum (isolate 3D7)) (P62344 whole entry, looked up): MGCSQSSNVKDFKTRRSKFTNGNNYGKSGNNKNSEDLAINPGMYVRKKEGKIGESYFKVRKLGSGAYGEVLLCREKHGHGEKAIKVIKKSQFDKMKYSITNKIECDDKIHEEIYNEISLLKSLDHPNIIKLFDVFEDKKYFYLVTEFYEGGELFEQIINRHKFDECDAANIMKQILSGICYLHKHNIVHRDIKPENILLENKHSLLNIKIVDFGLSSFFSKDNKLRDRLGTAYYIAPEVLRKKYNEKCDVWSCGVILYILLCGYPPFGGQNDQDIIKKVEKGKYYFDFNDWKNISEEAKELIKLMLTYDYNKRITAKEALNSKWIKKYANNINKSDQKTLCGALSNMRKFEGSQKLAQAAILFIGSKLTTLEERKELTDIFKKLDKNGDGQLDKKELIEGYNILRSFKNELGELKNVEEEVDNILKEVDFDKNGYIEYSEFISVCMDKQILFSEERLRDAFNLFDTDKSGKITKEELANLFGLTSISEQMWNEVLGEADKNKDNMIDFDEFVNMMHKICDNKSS
The target of assay [6] is Plasmodium falciparum protein kinase 6 (PK6, PF3D7_1337100) (UniProt Q8IDW1). In words: PfPK6 kinase inhibitors, biochemical, TCAMS library (AID 1159586). As to conditions: recombinant PfPK6, Kinase-Glo ATP depletion luminescence.
Chain of Plasmodium falciparum protein kinase 6 (PK6, PF3D7_1337100) (Q8IDW1 1-305): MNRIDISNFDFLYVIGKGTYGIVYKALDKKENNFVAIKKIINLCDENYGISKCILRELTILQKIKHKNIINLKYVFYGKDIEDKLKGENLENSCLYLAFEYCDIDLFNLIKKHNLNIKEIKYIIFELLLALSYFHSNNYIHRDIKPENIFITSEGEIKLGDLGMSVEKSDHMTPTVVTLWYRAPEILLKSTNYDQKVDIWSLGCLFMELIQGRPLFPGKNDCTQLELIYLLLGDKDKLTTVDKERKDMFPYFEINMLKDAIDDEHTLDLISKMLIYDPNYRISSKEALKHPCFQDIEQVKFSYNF
For assay [7], the target named is Protein kinase 7 (PK7), Plasmodium falciparum 3D7 (PF3D7_0213400) (UniProt Q7YTF7). In words: inhibition of Plasmodium PK7 catalytic activity – biochemical, TCAMS antimalarial set, Kinase-Glo luminescence (AID 1159587). As to conditions: recombinant PfPK7, Kinase-Glo ATP depletion luminescence.
Chain of Protein kinase 7 (PK7), Plasmodium falciparum 3D7 (PF3D7_0213400) (Q7YTF7 1-343): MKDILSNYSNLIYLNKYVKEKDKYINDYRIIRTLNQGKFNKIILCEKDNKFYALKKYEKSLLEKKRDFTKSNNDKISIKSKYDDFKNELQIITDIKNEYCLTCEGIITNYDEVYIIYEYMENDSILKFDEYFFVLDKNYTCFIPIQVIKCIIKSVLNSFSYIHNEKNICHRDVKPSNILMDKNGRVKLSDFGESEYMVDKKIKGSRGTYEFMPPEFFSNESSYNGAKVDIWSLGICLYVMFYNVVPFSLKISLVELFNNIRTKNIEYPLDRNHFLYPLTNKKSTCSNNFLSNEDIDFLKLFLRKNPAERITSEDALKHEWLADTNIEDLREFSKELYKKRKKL
The target in assay [8] is Calcium-dependent protein kinase 4 (Plasmodium falciparum (isolate 3D7)) (UniProt Q8IBS5). In words: PfCDPK4 kinase inhibitors, biochemical, TCAMS library (AID 1159588; cut-off not given, nearly all actives have IC50 up to about 0.91 µM). As to conditions: recombinant PfCDPK4, Kinase-Glo ATP depletion luminescence.
Chain of Calcium-dependent protein kinase 4 (Plasmodium falciparum (isolate 3D7)) (Q8IBS5 whole entry, looked up): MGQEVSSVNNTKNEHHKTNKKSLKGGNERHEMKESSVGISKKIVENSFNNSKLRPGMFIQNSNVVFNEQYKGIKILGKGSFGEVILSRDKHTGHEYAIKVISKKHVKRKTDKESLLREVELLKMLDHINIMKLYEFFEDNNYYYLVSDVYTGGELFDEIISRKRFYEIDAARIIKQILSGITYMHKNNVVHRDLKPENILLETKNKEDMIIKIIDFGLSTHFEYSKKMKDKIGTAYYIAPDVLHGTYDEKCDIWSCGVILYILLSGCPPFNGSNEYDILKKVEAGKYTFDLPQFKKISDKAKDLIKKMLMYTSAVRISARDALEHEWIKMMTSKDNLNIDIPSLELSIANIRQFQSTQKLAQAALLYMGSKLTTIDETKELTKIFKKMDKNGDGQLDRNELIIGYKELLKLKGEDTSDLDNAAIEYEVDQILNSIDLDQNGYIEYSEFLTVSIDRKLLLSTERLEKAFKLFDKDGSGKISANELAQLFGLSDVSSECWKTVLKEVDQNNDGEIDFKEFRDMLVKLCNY

The structures appear in SMILES notation. Values without a mark were called inactive. For part of these data: Entries with a potency or affinity are not part of this list. Active and inactive are the calls of the source. Unless noted, the rule behind the calls is not given here.

Chain of L-lactate dehydrogenase (Plasmodium falciparum (isolate CDC / Honduras)) (Q27743 whole entry, looked up): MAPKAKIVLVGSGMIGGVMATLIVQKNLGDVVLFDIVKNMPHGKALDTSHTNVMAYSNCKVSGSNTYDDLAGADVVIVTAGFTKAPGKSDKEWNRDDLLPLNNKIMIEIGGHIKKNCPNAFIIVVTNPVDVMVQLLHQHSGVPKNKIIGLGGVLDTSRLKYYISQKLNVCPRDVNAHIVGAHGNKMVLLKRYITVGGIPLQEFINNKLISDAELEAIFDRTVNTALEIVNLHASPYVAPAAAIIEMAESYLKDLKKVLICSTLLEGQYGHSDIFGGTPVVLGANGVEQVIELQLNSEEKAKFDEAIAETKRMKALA

Turning to `O=C(Nc1ccc(C(=O)Oc2ccc(-c3ccccc3)cc2)cc1)N[C@@H](Cc1ccc(O)cc1)C(=O)NC1CCN(Cc2ccc(O)cc2)C1` (some centres undefined), the growth inhibition in assay [1] was 60% (active); in assay [4] it was 94% (active). Further, the inhibition in assay [2] was -7%; in assay [3], 0%. Besides, the result in assay [5], in assay [6], in assay [7] and in assay [8] was inactive.

Take `CC(C)CCN=C(N)Nc1ccc(OCCCCCOc2ccc(NC(N)=NCCC(C)C)cc2)cc1`: the growth inhibition was 67% (active) in assay [1] and 85% (active) in assay [4]. Moreover, the inhibition in assay [2] was 14%; in assay [3], 6%. Moreover, the result in assay [5], in assay [6], in assay [7] and in assay [8] was inactive.

With `CC1CN(Cc2ccc(-c3ccc(-c4nc5ccc(F)cc5[nH]4)cc3)cc2)CC(C)O1` (centres undefined), the growth inhibition in assay [1] is 93% (active); in assay [4] it was 96% (active). The inhibition in assay [2] is 40%; in assay [3], -1%. The result in assay [5], in assay [6], in assay [7] and in assay [8] was inactive.

Consider `Cc1cc(N(C)CCN(C)C)nc(Nc2ccc(Cl)cc2)n1`, for which the results for the growth inhibition in assay [1] and in assay [4] were 14% and 92% (active), respectively. The values for the inhibition in assay [2] and in assay [3] were -1% and -3%, respectively. Further, the outcome in assay [5], in assay [6], in assay [7] and in assay [8] was inactive.

As for `COc1cc(NC(=O)c2sc(-c3ccc(Cl)cc3)cc2NC(=O)c2cccnc2)ccc1OCCN1CCCC1`, the growth inhibition in assay [1] was 77% (active); in assay [4] it was 94% (active). The inhibition in assay [2] was 38%; in assay [3] it was -1%. In addition, the outcome in assay [5], in assay [6], in assay [7] and in assay [8] was inactive.

For `COc1ccccc1C(=O)Nc1ccc(Nc2nc(C)cc(N3CCOCC3)n2)cc1`, the growth inhibition in assay [1] was 22%; in assay [4], 98% (active). For the same compound, the inhibition was 28% in assay [2] and -3% in assay [3]. The outcome in assay [5], in assay [6], in assay [7] and in assay [8] was inactive.

In the case of `CN1CCCN(Cc2cccc(-c3ccc(CNC(=O)c4cccc(Cl)c4)c(F)c3)c2)CC1`, the growth inhibition in assay [1] was 38%; in assay [4], 96% (active). The inhibition in assay [2] was 56% (active); in assay [3] it was -2%. The outcome in assay [5], in assay [6], in assay [7] and in assay [8] was inactive.

For the compound `COc1ccc2nc3cc(Cl)ccc3c(NCCNCC(O)CO)c2n1` (centres undefined), the growth inhibition in assay [1] is 101% (active); in assay [4], 100% (active). For the same compound, the inhibition in assay [2] was 12%; in assay [3], 2%. Moreover, the result in assay [5], in assay [6], in assay [7] and in assay [8] was inactive.

As for `COCc1ccc(CN2CCC(C(=O)Nc3ccc(-c4nc5ccccc5[nH]4)cc3)CC2)o1`, the growth inhibition in assay [1] was 13%; in assay [4] it was 97% (active). Besides, the inhibition in assay [2] was 13%; in assay [3], -5%. Besides, the result in assay [5], in assay [6], in assay [7] and in assay [8] was inactive.

With `O=C(NCC1CCN(Cc2ccc3c(c2)OCCO3)C1)c1cc(-c2cccc(C(F)(F)F)c2)cs1` (centres undefined), the values for the growth inhibition in assay [1] and in assay [4] were 1% and 101% (active), respectively. Moreover, the inhibition in assay [2] is 31%; in assay [3], 4%. Also, the outcome in assay [5], in assay [6], in assay [7] and in assay [8] was inactive.

Consider `CCOc1cc(CC)ccc1C1CCN(CCCCNC(=O)c2ccc(NC(=O)c3ccc(Cl)cc3)cc2)CC1`, for which the growth inhibition in assay [1] is 58% (active); in assay [4], 101% (active). Besides, the values for the inhibition in assay [2] and in assay [3] were 11% and 5%, respectively. The outcome in assay [5], in assay [6], in assay [7] and in assay [8] was inactive.

In the case of `Cc1cccc2[nH]c(-c3cccc(-c4ccc(CN5CCCC5CN)cc4)c3)nc12` (centres undefined), the figures for the growth inhibition in assay [1] and in assay [4] were 47% and 101% (active), respectively. The inhibition in assay [2] was 19%; in assay [3], 3%. For the same compound, the result in assay [5], in assay [6], in assay [7] and in assay [8] was inactive.

As to `Nc1nc(N)c2c(ccc3c2ccn3CCCF)n1`, the growth inhibition in assay [1] was 0%; in assay [4], 94% (active). The inhibition in assay [2] is 61% (active); in assay [3], 0%. For the same compound, the result in assay [5], in assay [6], in assay [7] and in assay [8] was inactive.

As for `O=C(NCc1cccc(Cl)c1)c1ccc(CNC2CCN(Cc3ccccc3)CC2)cc1`, the growth inhibition in assay [1] is 50% (active); in assay [4] it was 100% (active). Moreover, the inhibition in assay [2] was 13%; in assay [3], 5%. Besides, the result in assay [5], in assay [6], in assay [7] and in assay [8] was inactive.

Turning to `CC(O)C1CCCCN1C(=O)c1cccc(-c2ccc(-c3nc4ccc(C(F)(F)F)cc4[nH]3)cc2)c1` (centres undefined), the growth inhibition in assay [1] is 100% (active); in assay [4], 101% (active). For the same compound, the inhibition in assay [2] is 33%; in assay [3], 0%. Further, the result in assay [5], in assay [6], in assay [7] and in assay [8] was inactive.

Turning to `O=C(NCCCN1CCOCC1)c1ccc(-c2cccc(NC(=O)c3ccc(Cl)c(Cl)c3)c2)cc1`, the figures for the growth inhibition in assay [1] and in assay [4] were 68% (active) and 100% (active), respectively. In addition, the inhibition in assay [2] and in assay [3] was 3% throughout. Moreover, the result in assay [5], in assay [6], in assay [7] and in assay [8] was inactive.

Regarding `CC(C)n1ncc2c(C(=O)N3CCCC4CCCCC43)cc(C3CC3)nc21` (centres undefined), the growth inhibition in assay [1] is 92% (active); in assay [4] it was 99% (active). Besides, the inhibition in assay [2] was 7%; in assay [3], 2%. The result in assay [5], in assay [6], in assay [7] and in assay [8] was inactive.

On to `O=C(CCc1cnc[nH]1)Nc1cccc(-c2cccc(-c3nc4ccccc4[nH]3)c2)c1`, for which the growth inhibition was 25% in assay [1] and 101% (active) in assay [4]. In addition, the inhibition in assay [2] was 8%; in assay [3], 3%. For the same compound, the result in assay [5], in assay [6], in assay [7] and in assay [8] was inactive.

As a reminder, the inhibition is the change of the read-out against control, counted positive when it falls.

The values are drawn from PubChem BioAssay.
